# From PubChem BioAssay
# Hits are enriched below; roughly 4.5% of the tested compounds scored in any of these assays.
# GAA850 FXN act = increases GAA850 frataxin promoter reporter activity; HEK293 lucGAA850 FXN promoter luciferase reporter, 24 h; percent of 10 µM SAHA response; activation, % at 6 µM; 0.56% of 360,000 active;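 active = activation above the average of all compounds screened plus 3 SD, cutoff fixed separately per campaign, cut at about 7.5% in these data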;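 also: 0% = DMSO wells and 100% = 10 µM SAHA wells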
# ssDAF-12 act = activates DAF-12 receptor from parasite S. stercoralis; HEK293 ssDAF-12/GRIP1 lit1-tk-luc reporter, luminescence; % of 3 µM dafachronic acid response; activation, % at 6.8 µM; 1% of 370,000 active; AID 652126;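 active = activation above the mean over all tested compounds plus 3 SD, cut at about 0.9% in these data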;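 also: 0% = DMSO-only wells and 100% = 3 µM delta7-dafachronic acid wells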
# hcDAF-12 act = H. contortus DAF-12 activation, primary screen; activation, % at 6.8 µM; HEK293 hcDAF-12 lit1-tk-luc reporter, luminescence; 0% DMSO, 100% Δ7-dafachronic acid; 1.4% of 370,000 active; AID 652067;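 active = activation above the mean of all tested compounds plus 3 SD, cut at about 5.5% in these data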;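 also: 100% = response to 3 µM Δ7-dafachronic acid high control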
# DAX1 inh-1 = DAX1 (NR0B1) inhibition, primary screen; 1.1% of 370,000 active; inhibition, % at 6.8 µM; AID 652010; HEK293T StAR-luciferase reporter, SF-1/DAX-1 repression relief;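 active = inhibition above the mean over all tested compounds plus 3 SD, cut at about 3.6% in these data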;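 also: 0% = DAX-1 cells with DMSO and 100% = cells lacking DAX-1 with DMSO; higher inhibition means more luminescence from relief of DAX-1 repression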
# hgDAF-12 ag = activates the H. glycines DAF-12 receptor ligand-binding domain; HEK293 GAL4-hgDAF12 UAS-luciferase reporter, agonist luminescence; normalized to butyrate control; activation, % at 6.8 µM; 1.8% of 370,000 active;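 active = activation above a cutoff set at the mean of all screened compounds plus 3 SD, cut at about 10% in these data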;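 also: 0% = DMSO wells and 100% = sodium butyrate wells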
# DAX1 inh-2 = inhibits human nuclear receptor DAX1 | HEK293 Gal4-DAX1 luciferase reporter, luminescence | inhibition, % at 6.75 µM | 0.99% of 340,000 active;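 active = inhibition above the mean over all tested compounds plus 3 SD, cut at about 4.2% in these data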;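 also: 0% = DAX1-transfected cells with DMSO and 100% = empty-vector control cells with DMSO; inhibition shows as a rise in luminescence from relieved DAX1 repression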
# Target sequence (P51843 207-470 limits assumed): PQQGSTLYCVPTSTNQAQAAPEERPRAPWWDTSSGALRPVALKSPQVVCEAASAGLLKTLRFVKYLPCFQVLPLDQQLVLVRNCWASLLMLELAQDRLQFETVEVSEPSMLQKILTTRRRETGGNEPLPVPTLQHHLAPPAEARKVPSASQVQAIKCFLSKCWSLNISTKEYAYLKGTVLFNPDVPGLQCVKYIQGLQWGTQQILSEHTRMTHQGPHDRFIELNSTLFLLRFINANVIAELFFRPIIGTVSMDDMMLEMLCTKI
# * hit, by the source's call; · = no result given.
SMILES,GAA850 FXN act,ssDAF-12 act,hcDAF-12 act,DAX1 inh-1,hgDAF-12 ag,DAX1 inh-2
COC(=O)[C@]12C[C@H](CC(=O)NCCCCc3ccccc3)C(=O)N(Cc3ccc(Cl)cc3Cl)C1=C[C@H](C(C)(C)C)O[C@@H]2C,·,-1,-2,-1,4,·
S=c1[nH]nc(-c2cc(-c3ccccc3)n[nH]2)n1N=Cc1c[nH]c2ccccc12,·,-2,-2,-1,0,·
Cc1c(C(=O)O)cnc2cc(-c3ccc(Cl)cc3)nn12,2,1.1*,2,0,5,1
O=C(CCCn1nnnc1CN1CCOCC1)N1CCN(c2ccccc2F)CC1,-2,-1,-1,-1,-1,1
COc1cc(CCC(=O)Nc2ncc(C)s2)cc(OC)c1OC,0,-1,-1,0,2,0
CC(C)(C)c1ccc(C(=O)Nc2cc(Cl)ccc2C(=O)O)cc1,·,0,3,·,4,·
COc1ccc(OC)c(C(=O)Nc2ccc3[nH]ccc3c2)c1,4,0,4,2,12*,1
CC(=O)ON=C1C=CC(=C(C#N)c2ccccc2)C=C1,·,-1,0,-6,-5,·
Cc1c(Nc2cc(Cl)c3nonc3c2[N+](=O)[O-])c(=O)n(-c2ccccc2)n1C,13*,-1,-2,-2,0,3
COC(=O)[C@@H]1[C@H](O[Si](C)(C)C(C)(C)C)C2OC2C[C@H]1S(=O)(=O)c1ccccc1 (stereo partly drawn),·,-2,-2,·,0,·
Cc1cc(O)c(C(=O)c2ccccc2C(=O)O)cc1C,-1,-1,6.4*,0,0,1
COc1cc(OC)c(-c2nc3ccccc3s2)cc1OC,3,0,3,-1,-1,0
O=C(O)Cn1ccc2ccccc21,5,1,5.7*,0,1,0
O=C(Nc1ccccc1Cl)OC1CC2CC1[C@H]1CCCCN1[C@H]2Cc1ccccc1 (stereo partly drawn),·,-1,1,1,3,·
Cc1onc(-c2ccccc2)c1C(=O)Nc1cccc(C#N)c1,0,-2,2,-2,11*,2
COc1ccccc1CNC1CCC12CCC(c1ccccc1)CC2 (stereo not drawn),·,-1,-1,·,-1,·
CC(=O)c1ccc(NC(=O)Nc2cccc3ccccc23)cc1,5,0,-1,3.7*,4,1
COC(=O)C(Cc1ccccc1)NC(=O)c1ccc(C)cc1 (stereo not drawn),7,1.3*,0,0,7,-1
CC(=O)Nc1cccc(-c2csc(Nc3cc(C)ccn3)n2)c1,4,-1,0,4,11*,1
COc1ccc(Nc2n[nH]c(N)c2C(N)=O)cc1,1,-2,0,1,-2,14*
COc1cc(CNCCc2ccccc2)cc(Br)c1OCC(=O)Nc1ccccc1C,-7,0,-2,1,1,4.3*
O=C(N/N=C\c1ccc(F)cc1)c1csnn1,4,-1,1,2,13*,3
Cc1cccc(-c2cccc3c4c([nH]c23)[C@@H]2C[C@H](N(C)C(=O)NC3CCCCC3)[C@H]([C@H](C)O)CN2CC4)c1,·,-1,0,-1,-3,·
CC(Oc1ccc(C(=O)NCCc2ccccc2)cc1)C(=O)O (stereo not drawn),1,-1,0,0,-3,2
Cn1ccsc1=NC(=O)c1ccc(S(C)(=O)=O)cc1,3,-1,-1,0,2,2
SMILES,GAA850 FXN act,ssDAF-12 act,hcDAF-12 act,DAX1 inh-1,hgDAF-12 ag,DAX1 inh-2
Cc1c(N2C(=O)c3ccc(Br)cc3C2=O)c(=O)n(-c2ccccc2)n1C,0,-1,-1,0,-2,5.4*
O=C(O)c1cccc2c1C(=O)N(Cc1ccccc1)C2,2,1.2*,-1,1,1,0
CC(C1CC1)N(Cc1ccccc1)C(=O)NC(=O)c1ccc(F)cc1 (stereo not drawn),1,-1,0,3,12*,1
CN(CC(=O)Nc1ccc(F)cc1)C(=O)c1ccc2ccccc2n1,-1,0,6.0*,1,1,1
CC(C)OCCCNc1ncnc2c1cnn2-c1ccccc1,1,0,5,3,12*,-1
O=C(CSc1nc2ccc(NC(=O)CSc3nnnn3-c3ccccc3)cc2s1)Nc1ccccc1,-2,-1,2,-1,-2,-2
Cc1c(C(=O)NCc2ccco2)oc2c(F)cccc12,5,0,5.9*,0,1,1
CC1CCN(c2nc(-c3cccnc3)nc3scc(-c4ccccc4)c23)CC1,0,-1,3,0,3,-1
O=[N+]([O-])c1cccc(/C(=N/N=C/c2ccccc2Br)C23CN4CN(CN(C4)C2)C3)c1,-1,-1,0,0,-1,0
CS(=O)(=O)N(CC(=O)N1CCN(Cc2ccccc2)CC1)c1cccc([N+](=O)[O-])c1,1,-2,2,-1,-1,0
CC(CCN1CCC(C(O)(c2ccccc2)c2ccccc2)CC1)Oc1ccccc1C#N (stereo not drawn),·,0,1,-1,-3,·
Cc1ccc(S(=O)(=O)NC(=O)Cn2nnc(-c3ccccc3)c2COc2ccc3ccccc3c2)cc1,0,-1,-1,1,0,·
COc1ccc(-c2[nH]c(-c3ccccc3)nc2SCC(=O)Nc2nccs2)cc1,0,-1,-1,1,0,0
CN(Cc1ccccc1)c1nnc(N)s1,1,-1,-2,1,-2,1
Nc1nc(N)nc(COc2ccccc2)n1,5,0,2,1,11*,4.7*
CCOC(=O)c1ccc(N=c2sc(C(=O)OC)cc(=O)n2CCCN2CCOCC2)cc1,1,-1,0,0,-5,0
O=C(c1cnn2c(-c3ccccc3)cc(-c3ccccc3)nc12)N1CCN(Cc2ccccc2)CC1,-3,-2,1,-1,-1,0
COc1cc(/C=C2\C(=O)N(C)C(=S)N2C)ccc1O,2,-1,-2,0,1,0
COC(=O)[C@H]1C[C@@]2(n3ccc4ccccc43)c3ccccc3N(S(=O)(=O)c3ccccc3)[C@H]2N1,·,0,3,-1,1,·
CC(C)(C)c1ccc(C(=O)N2CCCC2)s1,3,0,0,1,2,5.8*
Cc1noc(C)c1COc1cccc(C(=O)Nc2ccc(Br)cc2F)c1,-3,-2,-3,-3,1,-2
